# ± gives the standard deviation.
# What was measured:
# Details in all cases: modulator concentration 10 µM
# [1] = system: RAW-Dual (murine macrophage reporter line); assay: NF-kB reporter (SEAP) activity fold change vs agonist alone; higher = enhanced NF-kB activity
# Outline: (§1)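 Compound reached 10 μM final in each well by pin transfer, onto RAW-Dual murine macrophage reporter cells seeded at 50 000 per well in 384-well plates. After 1 hour at 37 °C, the cells were stimulated overnight with a PRR agonist. SEAP in the supernatant was read with QUANTI-Blue at 620 nm absorbance for NF-κB, and Lucia luciferase was read with QUANTI-Luc luminescence for IRF. Each signal was turned into fold change against the mean agonist-only control on the same plate, and two replicate plates were averaged with propagated errors.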
# [2] = system: RAW-Dual (murine macrophage reporter line); assay: IRF reporter (Lucia luciferase) activity fold change vs agonist alone; higher = enhanced IRF activity
# Outline: as §1
# [3] = system: RAW-Dual (murine macrophage reporter line); assay: viability score (confluency relative to resting cells, overnight) (fraction); higher = more viable, active = viable (0.7 or more)
# Outline: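 A compound met the cutoff when both of two confluency masks exceeded 70% of resting cells. Those masks were made with IncuCyte software from IncuCyte images of RAW-Dual macrophages treated overnight at 10 μM final. This is the basis of the viability score, which is confluency relative to resting cells.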
# [4] = agonist: CpG ODN 1826 0.5 ug/mL
Structure (SMILES),"NF-kB reporter [1, 4]",NF-kB reporter ([1]; agonist: LPS 0.1 ug/mL),NF-kB reporter ([1]; agonist: MPLA […]),IRF reporter ([2]; agonist: 3'3'-cGAMP 10 ug/mL),IRF reporter ([2]; agonist: LPS 0.1 ug/mL),IRF reporter ([2]; agonist: MPLA […]),viability score [3]
CC(=O)OC1=C(O)C=CC2C(C)=CC(=O)OC12 (configuration not stated),0.954 ± 0.12,0.823 ± 0.079,1.04 ± 0.1,0.986 ± 0.034,1.3 ± 0.19,1.47 ± 0.3,1.01 (active)
COC(=O)C1=C(C)N(c2ccc(Br)cc2)C(=O)C1=Cc1ccc(O)cc1,1.12 ± 0.088,0.956 ± 0.1,0.93 ± 0.057,0.468 ± 0.035,1.31 ± 0.16,1.05 ± 0.065,1.01 (active)
COc1ccc(CNCc2cccc3ccccc23)cc1OC,0.482 ± 0.04,0.912 ± 0.094,0.966 ± 0.042,0.832 ± 0.15,1.06 ± 0.086,1.16 ± 0.21,0.997 (active)
c1ccc(CC(=NNc2ccccc2)c2ccc(-c3ccccc3)cc2)cc1,0.855 ± 0.091,0.879 ± 0.069,1.07 ± 0.11,0.657 ± 0.028,1.3 ± 0.2,1.35 ± 0.28,1.03 (active)
Oc1c(Br)cc(C=NNc2nc3ccccc3s2)c(O)c1Br,0.957 ± 0.082,0.958 ± 0.098,1.08 ± 0.1,0.642 ± 0.069,1.35 ± 0.23,1.63 ± 0.44,1.03 (active)
CSCCC(NC(C)=O)C(=O)NC1CCN(c2nc(C)nc3c2CCCC3)CC1 (configuration not stated),0.836 ± 0.061,1.06 ± 0.086,0.896 ± 0.048,0.957 ± 0.073,1.29 ± 0.18,1.17 ± 0.16,0.999 (active)
CCCC(=O)Nc1ccc(N2CCCCC2)cc1,0.833 ± 0.067,0.901 ± 0.046,0.979 ± 0.09,0.895 ± 0.043,1.48 ± 0.1,1.65 ± 0.17,0.985 (active)
CCN1C(=O)CC(NCCc2ccc(S(N)(=O)=O)cc2)C1=O (configuration not stated),0.979 ± 0.056,1.03 ± 0.074,0.905 ± 0.065,0.961 ± 0.035,1.46 ± 0.19,1.22 ± 0.16,0.997 (active)
CS(=O)(=O)c1ccc(C2=C(c3ccccc3)C(=O)OC2)cc1,0.962 ± 0.09,1.04 ± 0.071,0.975 ± 0.042,1.05 ± 0.058,0.97 ± 0.074,0.946 ± 0.084,0.997 (active)
COc1ccc(-c2ccc(OCCNC(=O)Cc3ccc(Br)cc3)nn2)cc1,0.959 ± 0.049,1.08 ± 0.084,0.908 ± 0.055,1.02 ± 0.085,1.09 ± 0.2,1.07 ± 0.31,1 (active)
CC(C)(C)NC[C@H](O)COc1nsnc1N1CCOCC1.O=C(O)/C=C\C(=O)O,1.19 ± 0.2,1.13 ± 0.43,0.917 ± 0.056,0.906 ± 0.031,1.3 ± 0.34,1.21 ± 0.14,0.992 (active)
[O-][n+]1cccc(CO)c1,1.58 ± 0.067,1.96 ± 0.16,3.03 ± 0.16,1.14 ± 0.054,1 ± 0.19,1.4 ± 0.42,0.987 (active)
O=C(NCCCOc1cccc2cccnc12)c1cccnc1,0.892 ± 0.081,0.909 ± 0.077,1.11 ± 0.13,1 ± 0.049,1.17 ± 0.2,1.25 ± 0.39,0.989 (active)
O=C(O)c1cc(O)c(O)c(O)c1,0.306 ± 0.013,0.876 ± 0.078,0.749 ± 0.062,0.594 ± 0.03,1.16 ± 0.2,0.97 ± 0.27,1.02 (active)
Cc1cc(C)n(C2CC(=O)N(c3ccccc3)C2=O)n1 (configuration not stated),1.04 ± 0.08,0.926 ± 0.1,1.21 ± 0.2,1.05 ± 0.04,1.31 ± 0.25,1.42 ± 0.21,1.02 (active)
NS(=O)(=O)c1ccc(F)cc1,0.947 ± 0.076,1.04 ± 0.076,0.997 ± 0.11,0.977 ± 0.031,1.24 ± 0.2,1.23 ± 0.17,1.02 (active)
Nc1cccc(O)c1,0.98 ± 0.099,1.08 ± 0.069,1.03 ± 0.023,0.983 ± 0.09,0.946 ± 0.092,0.938 ± 0.11,0.997 (active)
O=c1[nH]cc(F)c(=O)[nH]1,1.48 ± 0.29,0.887 ± 0.21,1 ± 0.059,1.1 ± 0.059,1.33 ± 0.18,1.01 ± 0.17,0.735 (active)
C=C(C)COc1ccc(-c2ncncc2-c2ccccc2)c(O)c1,1.08 ± 0.18,0.985 ± 0.088,0.963 ± 0.082,0.996 ± 0.029,1.14 ± 0.17,1.27 ± 0.13,1 (active)
C[C@H](Nc1ncnc2[nH]cnc12)c1cc2cccc(Cl)c2c(=O)n1-c1ccccc1,0.557 ± 0.042,0.808 ± 0.054,0.859 ± 0.024,0.728 ± 0.041,0.991 ± 0.095,1.1 ± 0.093,0.906 (active)
CCc1ccccc1Nc1nc(-c2sc(NC(C)=O)nc2C)cs1,0.65 ± 0.1,0.555 ± 0.052,0.582 ± 0.048,0.778 ± 0.028,1.3 ± 0.3,1.42 ± 0.26,0.536 (inactive)
OCC(S)CS (configuration not stated),0.949 ± 0.072,0.909 ± 0.059,0.988 ± 0.023,0.336 ± 0.034,0.84 ± 0.07,0.912 ± 0.081,0.994 (active)
COC(CNS(=O)(=O)c1cccnc1)c1ccc(C)s1 (configuration not stated),1.06 ± 0.073,0.992 ± 0.086,1.01 ± 0.096,1.01 ± 0.04,1.02 ± 0.048,0.958 ± 0.12,0.997 (active)
O=C(Nc1cc(C(F)(F)F)cc(C(F)(F)F)c1)c1cccc(Br)c1,1 ± 0.09,1.02 ± 0.079,0.911 ± 0.074,0.935 ± 0.028,1.55 ± 0.27,1.19 ± 0.26,1.01 (active)
N#CCCN(C1CCCCC1)S(=O)(=O)c1cccc2nsnc12,1.05 ± 0.083,0.826 ± 0.051,1.73 ± 0.58,0.867 ± 0.048,1.33 ± 0.077,1.28 ± 0.15,1.01 (active)
C[C@H](Oc1cc(-c2cnn(C3CCNCC3)c2)cnc1N)c1c(Cl)ccc(F)c1Cl,0.85 ± 0.069,0.896 ± 0.11,0.942 ± 0.08,1.03 ± 0.047,1.1 ± 0.23,1.17 ± 0.38,0.998 (active)

# — the supplement of paper PMC10646978
